Hits are enriched below; roughly 12% of the tested compounds scored in any of these assays.
Sfp PPTase inh = inhibitors of Bacillus subtilis Sfp phosphopantetheinyl transferase. Q9F4F7. Biochemical Sfp PPTase activity, qHTS. Potency, µM, most hits filed as inhibitors. 310,000 compounds, 3.5% hits. AID 1490;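 also: the enzyme is Sfp with the accession as filed and its product quenches rhodamine fluorescence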
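Reaction rates are the 30-min fluorescence difference (ex 525, em 598 nm) in wells containing 15 nM Sfp, 5 uM rhodamine-CoA and 12.5 uM BHQ-2-YbbR at pH 7.6 with 10 mM MgCl2.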
PLK1 PBD inh = PLK1 (human) polo-box domain binding inhibition. P53350. Plk1 PBD binding of FITC phosphopeptide, fluorescence polarization. Potency, µM, actives largely listed as inhibitors. 360,000 compounds, 2.8% hits. AID 720504; also: series mostly up to about 57 µM; nearly all actives have a fitted effect of over 65% in size
BAZ2B inh = inhibitors of human BAZ2B bromodomain | Q9UIF8 | AlphaScreen BAZ2B-H3K14Ac peptide displacement | Potency, µM (doses to about 114 µM), hits mostly inhibitors | 360,000 compounds, 4.4% hits | AID 504333; also: nearly all actives have a fitted effect of over 60% in size
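AlphaScreen displacement: compounds (up to 110uM) incubated 30 min at room temperature with a preformed 50 nM BAZ2B/50 nM biotinylated H3K14Ac peptide complex in PBS pH 7.4 with Tween-20. Donor and acceptor beads at 10 ug/mL final added, 20 min light-protected before reading.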
JMJD2A Tudor = inhibitors of human JMJD2A Tudor domain; O75164; AlphaScreen JMJD2A-Tudor / H3K4me3 peptide binding; 390,000 compounds, 4.4% hits; Potency, µM (doses to about 114 µM), actives largely listed as inhibitors; also: nearly all actives have a fitted effect of over 50% in size
G9a block = inhibitors of human histone lysine methyltransferase G9a; G9a H3K9 monomethylation, AlphaScreen, 2 h; Potency, µM (doses to about 102 µM), actives largely listed as inhibitors; AID 504332; 350,000 compounds, 8.8% hits; also: nearly all actives have a fitted effect of over 75% in size
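Methyltransferase reactions run at room temperature for 2 h (20 nM enzyme, 500 nM biotin-H3K9 peptide, 20 uM SAM) after a 15 min compound preincubation; product detected by AlphaScreen beads and anti-H3K9me1 antibody.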
HP1b chromo inh = inhibitors of HP1-beta chromodomain binding to methylated histone tails; 390,000 compounds, 0.56% hits; P83916; AlphaScreen HP1-beta / biotin-H3K9me3 peptide binding; Potency, µM (doses to about 114 µM), actives largely listed as inhibitors; AID 540317; also: nearly all actives have a fitted effect of over 70% in size
Target sequence (P83916 whole entry, looked up): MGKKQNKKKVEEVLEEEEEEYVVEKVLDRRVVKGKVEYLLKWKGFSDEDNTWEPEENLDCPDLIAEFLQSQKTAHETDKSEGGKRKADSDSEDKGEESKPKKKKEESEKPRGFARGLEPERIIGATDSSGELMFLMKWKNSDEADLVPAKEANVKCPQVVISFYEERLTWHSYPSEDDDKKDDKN
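Compound inhibition of the preformed complex between 50 nM HP1-beta and 50 nM biotinylated H3K9me3 peptide was read by AlphaScreen. Buffer was PBS pH 7.4 with 0.01% Tween-20. Incubations ran 30 min at room temperature, with 10 ug/mL donor/acceptor beads.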
Sfp PPTase conf = confirmation of Bacillus subtilis Sfp PPTase inhibitors; Sfp PPTase enzymatic assay, qHTS titration; Potency, µM (titrated, usually from 114 µM), most hits filed as inhibitors; shares compounds with Sfp PPTase inh; 380 compounds, 79% hits
12-hLO cuvette = blocks human 12-lipoxygenase product formation in cuvette; shares compounds with BAZ2B inh; purified 12-hLO, cuvette UV 234 nm product formation; Potency, µM, hits mostly inhibitors; 35 compounds, 60% hits;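 active = compounds that slowed 12-hLO product formation enough to yield a measured IC50 potency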
JMJD2E inh = blocks human JMJD2E demethylase activity | 130 compounds, 89% hits | shares compounds with BAZ2B inh | Potency, µM (doses to about 57 µM), hits mostly inhibitors | JMJD2E demethylase, FDH-coupled NADH fluorescence (FDH is formaldehyde dehydrogenase)
Target sequence (B2RXH2 1-337 limits assumed): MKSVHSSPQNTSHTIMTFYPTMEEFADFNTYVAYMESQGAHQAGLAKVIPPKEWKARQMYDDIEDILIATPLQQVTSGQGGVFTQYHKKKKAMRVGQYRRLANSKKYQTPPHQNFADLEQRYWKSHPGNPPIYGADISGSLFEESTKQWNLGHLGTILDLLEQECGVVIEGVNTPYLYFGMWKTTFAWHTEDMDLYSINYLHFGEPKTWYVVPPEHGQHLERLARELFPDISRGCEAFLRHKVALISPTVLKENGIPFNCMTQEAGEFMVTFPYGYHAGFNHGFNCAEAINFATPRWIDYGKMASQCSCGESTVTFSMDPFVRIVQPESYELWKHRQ
ME-1 prolif = ME-1 cell growth inhibition; shares compounds with BAZ2B inh; ME-1 cell proliferation, ATP luminescence, 48 h; Potency, µM (top dose mostly 56.1 µM), usual class: inhibitors; 140 compounds, 20% hits
TbPYK confirm = confirmation of Trypanosoma brucei pyruvate kinase inhibitors. shares compounds with PLK1 PBD inh. recombinant TbPYK, Kinase-Glo ATP luminescence. Potency, µM (top dose mostly 76.9 µM), most hits filed as inhibitors. 890 compounds, 67% hits; also: nearly all actives have a fitted effect of over 70% in size
TbPYK orthogonal = orthogonal confirmation of Trypanosoma brucei pyruvate kinase inhibitors | shares compounds with PLK1 PBD inh | recombinant TbPYK, ADP-Glo luminescence, 60 min | Potency, µM (titrated, usually from 76.9 µM), most hits filed as inhibitors | 890 compounds, 62% hits; also: nearly all actives have a fitted effect of over 75% in size
A number is an active result; . = inactive; ? = inconclusive; / = not tested or not shown; [ ] = dose if it differs, or a comment. Unless noted, calls follow the shape of the dose curve; as a rule, active = well fitted curve in the direction sought with a large enough effect; inconclusive = small, poorly fitted or top-dose-only effect, or another doubt; inactive = no such curve, though single readings can be large; an effect the other way counts as inactive or inconclusive.

SMILES | Sfp PPTase inh | PLK1 PBD inh | BAZ2B inh | JMJD2A Tudor | G9a block | HP1b chromo inh | others
Cc1ccc(N(CC(=O)N2CCOCC2)S(=O)(=O)c2ccccc2)cc1 | . | . | . | . | . | .
CCCCC(=O)NC(c1ccc(C(C)C)cc1)c1ccc2cccnc2c1O (stereo unspecified) | . | . | . | . | . | .
CCN(CC)c1ccc(NC(=O)Cn2c3ncccc3c(=O)n2-c2ccccc2)c(C)c1 | / | / | . | . | ? | .
CC(=O)OCC1=C(C(=O)O)N2C(=O)C(NC(=O)CCn3nc(C)c(Cl)c3C)C2SC1 (stereo unspecified) | ? | . | . | . | ? | .
CCOc1ccccc1N1CCN(C(=O)C2CSC3(C)CCC(=O)N23)CC1 (stereo unspecified) | / | . | . | . | .[12.7 µM] | .
CC(=O)NC(c1cc(Cl)c2cccnc2c1O)C1CC1 (stereo unspecified) | / | / | 31.6µM | ? | .[12.7 µM] | . | 12-hLO cuvette=3µM;JMJD2E inh=18.2µM
Cc1nn(Cc2ccccc2)c(C)c1C(=O)N1CCN(S(=O)(=O)/C=C/c2ccccc2)CC1 | / | . | . | . | ? | .
CC(=O)NC(C)c1cc(F)c2cccnc2c1O (stereo unspecified) | / | / | 22.4µM | 79.4µM | ? | . | 12-hLO cuvette=.;JMJD2E inh=22.9µM
C=CCn1c(SCC#N)nc2ccc(Cl)cc2c1=O | / | / | / | . | / | .
NCC(=O)Nc1ccc(Cl)cc1C(=O)c1ccc[nH]1 | . | . | ? | . | 25.1µM | . | ME-1 prolif=4.86µM
CC(=O)NC(c1cc(F)c2cccnc2c1O)C(C)C (stereo unspecified) | / | / | 79.4µM | / | .[12.7 µM] | / | 12-hLO cuvette=.;JMJD2E inh=20.4µM
S=C(NCc1ccco1)N1CCOCC1 | . | . | . | . | . | . | ME-1 prolif=.
CC(=O)NC(c1cc(Cl)c2cccnc2c1O)C(C)C (stereo unspecified) | / | / | 79.4µM | ? | .[12.7 µM] | . | 12-hLO cuvette=2.6µM;JMJD2E inh=22.9µM
CCCC(=O)c1cc(O)c(O)cc1O | / | / | / | / | / | / | ME-1 prolif=.
Cc1cccc(NC(=O)c2cccc(C(=O)Nc3cccc(C)n3)c2)n1 | . | . | . | . | ? | .
Cc1ccc(N2CCN(C(=O)C3CCC(CNS(=O)(=O)c4ccc(Br)s4)CC3)CC2C)cc1 (stereo unspecified) | / | / | . | . | . | .
Oc1cccc(O)c1O | 39.8µM | / | / | / | 3.55µM | / | ME-1 prolif=.
COc1cc(/C=N/O)ccc1OCc1ccc(Cl)cc1 | . | / | . | / | / | /
CCOC(=O)c1cc(=O)n2nc(-c3ccccc3F)nc2s1 | 14µM | . | . | ? | ? | . | Sfp PPTase conf=59µM
CCOc1cc(CNc2ccc(Br)cc2)cc(Br)c1OCC(=O)NC(C)(C)C | . | . | . | . | . | .
C=C1c2cccc(O)c2C(O)=C2C(=O)[C@]3(O)C(O)=C(C(N)=O)C(=O)[C@@H](N(C)C)[C@@H]3[C@@H](O)[C@H]12 | 35.5µM | ? | 3.55µM | 7.08µM | . | . | ME-1 prolif=.
C=CC[N+]1([C@H]2C[C@H]3[C@@H]4CC[C@H]5C[C@H](O)[C@@H](N6CCOCC6)C[C@]5(C)[C@H]4CC[C@]3(C)[C@H]2OC(C)=O)CCCC1 | . | / | / | / | .[12.7 µM] | /
CCCC[C@@H]1CN=C(N)N1CC(C)(C)C | / | . | / | . | / | .
COc1ccc(C(=O)COC(=O)c2cc(C)no2)c(OC)c1 | / | . | ? | . | .[0.0925 µM] | .
O=C(Cc1ccc(S(=O)(=O)N2CCOCC2)s1)Nc1cc(Cl)ccc1Cl | / | . | . | . | .[12.7 µM] | .
O=C(Oc1ccc(N(Cc2cccs2)C2=NS(=O)(=O)c3ccccc32)cc1)c1ccco1 | . | . | . | . | . | .
N#CC(C#N)=Cc1ccc(OC(=O)c2ccccn2)cc1 | 44.7µM | . | 8.91µM | 7.94µM | 2.51µM | . | ME-1 prolif=?
CN(C(=O)c1cccc(NC(=O)Cc2ccc(NC(=O)C3CCN(S(=O)(=O)c4cccc([N+](=O)[O-])c4)CC3)cc2)c1)C1CCCCC1 | / | . | / | . | / | .
